High-throughput results from PubChem BioAssay.
AmpC detergent: inhibitors of E. coli AmpC beta-lactamase with detergent; AmpC hydrolysis of nitrocefin, absorbance 480 nm, 0.01% Triton; Potency, µM (series often up to 114 µM), hits mostly inhibitors; hit rate 0.041% among 370,000; P00811; note: nearly all actives have a fitted effect of over 25% in size
Target sequence (P00811 whole entry, looked up): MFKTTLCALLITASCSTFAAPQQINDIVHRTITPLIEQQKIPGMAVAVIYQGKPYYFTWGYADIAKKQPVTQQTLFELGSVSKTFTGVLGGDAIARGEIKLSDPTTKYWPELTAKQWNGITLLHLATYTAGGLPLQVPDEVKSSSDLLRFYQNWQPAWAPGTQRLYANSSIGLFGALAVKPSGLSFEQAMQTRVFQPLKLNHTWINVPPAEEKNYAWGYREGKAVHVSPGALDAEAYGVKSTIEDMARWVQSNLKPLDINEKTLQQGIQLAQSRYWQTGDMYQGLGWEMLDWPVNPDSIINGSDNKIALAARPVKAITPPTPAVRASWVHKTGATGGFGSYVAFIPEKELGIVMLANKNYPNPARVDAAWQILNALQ
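AmpC (5.3 nM in the dispensed reagent) in 20 mM phosphate pH 7.0 with 0.01% (detergent screen) or 0.0001% Triton X-100 was preincubated with compounds for 15 min at room temperature. Nitrocefin was then added from an 800 uM solution, and hydrolysis was followed at 480 nm.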
VACV mCherry inh: vaccinia inhibition (mCherry reporter) | Vaccinia virus mCherry reporter infection, fluorescence | hit rate 0.63% among 310,000 | AID 720579 | Potency, µM (doses to about 36.5 µM), usual class: inhibitors; calls by dose curve; tested in A549 cells; note: nearly all actives have a fitted effect of over 35% in size
AMA1-RON2 inh: inhibitors of Plasmodium falciparum AMA1-RON2 interaction; AlphaScreen AMA1-biotinylated RON2 peptide binding; Potency, µM (highest dose often 58.2 µM), hits mostly inhibitors; hit rate 0.2% among 360,000; AID 720542; note: nearly all actives have a fitted effect of over 45% in size
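AMA1 (3D7) with his tag at 25 nM final met compounds first, then biotinylated RON2 peptide at 25 nM; detection used donor plus acceptor beads, 10 µg/mL apiece, read by AlphaScreen after 30 min at room temperature.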
SARS PLP yeast: SARS-CoV PLP inhibition in yeast; hit rate 0.19% among 330,000; Potency, µM (series often up to 32.9 µM), most hits filed as activators; S. cerevisiae expressing SARS-CoV PLpro, growth rescue; calls by dose curve; note: nearly all actives have a fitted effect of over 55% in size
Vaccinia Venus: vaccinia inhibition (Venus reporter). Potency, µM (titrated, usually from 36.5 µM), usual class: inhibitors. hit rate 0.46% among 330,000. Vaccinia virus Venus reporter expression, fluorescence; calls by dose curve; tested in A549 cells; note: nearly all actives have a fitted effect of over 30% in size
AmpC inh no detg: blocks E. coli AmpC beta-lactamase in detergent-free assay | AmpC nitrocefin hydrolysis, absorbance 480 nm, 0.0001% Triton | Potency, µM (doses to about 57.1 µM), usual class: inhibitors | hit rate 0.52% among 330,000; note: nearly all actives have a fitted effect of over 20% in size
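20 mM phosphate pH 7.0 + 0.01% (detergent screen) or 0.0001% Triton X-100; 5.3 nM AmpC reagent; cpd preinc 15 min RT; nitrocefin (800 uM stock) to start; A480 q20 s × 4 min; Activity was normalised to no-enzyme and no-compound control wells.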
Numbers stand for hits; 0 = inactive; ? = inconclusive; - = not tested or not shown; [ ] = another dose, or the depositor's remark. Most compounds without a hit are left out; they make up all but 1.4% or so of the library. Unless noted, calls come from the whole dose curve; as a rule, active = well fitted curve in the direction sought with a large enough effect; inconclusive = small, poorly fitted or top-dose-only effect, or another doubt; inactive = no such curve, though single readings can be large; an effect the other way counts as inactive or inconclusive.

SMILES	AmpC detergent	VACV mCherry inh	AMA1-RON2 inh	SARS PLP yeast	Vaccinia Venus	AmpC inh no detg
O=C(Nc1ccc(OCC(F)(F)C(F)F)c(C(F)(F)F)c1)c1ccccc1O	0	?	0	0	10µM	0
N#CC(C#N)=Cc1ccc(O)c(O)c1	?	0	0	-	0	0
Cc1ccc(C(=O)c2sc(Nc3ccc(F)cc3)nc2N)c(C)c1	0	?	-	-	0	-
O=C(Nc1ccc(OCC(F)(F)C(F)F)c(C(F)(F)F)c1)c1ccccc1	-	0	0	-	?	-
O=C1c2ccccc2C(Nc2ccccc2)N1Cc1ccc2c(c1)OCO2 (stereo not drawn)	0	0	?	0	0	0
COc1ccccc1C(=O)N[C@@H]1c2ccccc2C2(CCN(Cc3ccc(C)o3)CC2)[C@H]1O	-	0	-	-	0	-
O=C1c2ccccc2C(=O)c2c1oc(C(F)(F)F)c2C(=O)c1ccccc1	0	4.5µM	?	0	3.2µM	0
Cc1ccc(NC(=O)CCNS(=O)(=O)c2ccccc2)cc1S(=O)(=O)N1CCOCC1	0	0	0	0	0	0
c1cnc2c(c1)ccc1cccnc12	?	3.55µM	0	0	?	0
CCN(CC)c1ccc(/C=N/NC(=O)c2cccc(S(=O)(=O)Nc3ccccc3OC)c2)c(O)c1	0	2.5µM	0	1.8µM	?	0
Cc1nc2ncccn2c1-c1csc(Nc2ccc(N(C)C)cc2)n1	0	?	14µM	0	?	0
Cc1ccnn1CC(=O)N1CCOc2c(cc(-c3ncc(C(F)(F)F)cc3Cl)cc2OCC2CCCO2)C1 (stereo not drawn)	-	0	-	-	0	-
CCCNC(=O)c1ccc2c(=O)c(O)c(-c3cccc(Br)c3)[nH]c2c1	0	?	0	?	?	0
Cc1ncc2c(c1CNC(=O)c1ccc3c(c1)OCO3)CCN(C(=O)c1ccoc1)C2	-	0	-	-	0	-
CCOc1ccc(C(=O)/C=C/c2ccc(SC)cc2)cc1	0	-	0	0	-	0
CCN(CC)c1ccc(/C=N/NC(=O)c2ccoc2C)c(O)c1	0	1.1µM	0	0	?	0
NS(=O)(=O)c1ccc(NC(=O)COC(=O)c2cn(-c3ccccc3)nc2-c2ccc(F)cc2)cc1	0	0	0	0	?	13µM
Cc1ccc(-c2nc(C)sc2CC(=O)Nc2nnc(C)s2)cc1	0	0	0	0	0	0
O=C(Oc1nsnc1N1CCCCC1)N1CCOCC1	0	14.1µM	0	0	?	0
COc1ccc(-c2ccc(C(=O)NCc3ccc(N4CCN(C)CC4)cc3)c3occc23)c(C)c1	-	0	16µM	-	0	-
CCN(CC)c1cc2c(c3c1ccn3C)C1CCC2C1 (stereo not drawn)	-	0	?	-	0	-
CCCNC(=O)C1=CC(c2ccc3c(c2)OCO3)=NS(=O)(=O)N1C	0	0	-	-	0	-
CC(C)(CNC(=O)c1cnn(-c2ncc3c(n2)-c2ccccc2CC3)c1C1CC1)N1CCOCC1	-	0	-	-	0	-
CCOc1ccccc1NC(=O)C1CCCN(S(=O)(=O)c2cccc3nsnc23)C1 (stereo not drawn)	?	0	0	0	0	0
CC[n+]1ccc(C[n+]2ccccc2)c2ccccc21	31.6µM	0	0[11.6 µM]	0	0	?
SMILES	AmpC detergent	VACV mCherry inh	AMA1-RON2 inh	SARS PLP yeast	Vaccinia Venus	AmpC inh no detg
O=C(CSc1nnc(SCc2ccc(Cl)cc2)s1)N/N=C/c1c[nH]c2ccccc12	?	?	0	0	11µM	0
N=C1/C(=C/c2ccc(-c3cccc(C(=O)O)c3)o2)C(=O)N=C2SC=C(c3ccccc3)N12	50µM	-	?	0	-	0
CNc1nc(N2CCCN(C)CC2)nc2cc(OC)c(OC)cc12	-	0	-	-	0	-
CCOC(=O)c1cc(C)n(CC2CCC(C(=O)Nc3ccccc3OC)CC2)c1C (stereo not drawn)	0	0	-	-	0	-
O=C(NCC1CCCN1S(=O)(=O)c1cccs1)C(=O)Nc1ccc(F)cc1 (stereo not drawn)	?	0	0	0	0	28µM
C#CCOCCOCCOCCNc1nc(N2CCN(C(=O)CCCCCCCCCCNC(=O)[C@H](CO)n3cc(CCCSC)nn3)CC2)nc(N2CCN(C(=O)CCCCCCCCCCNC(=O)[C@H](CCCN=C(N)N)n3cc(C[C@@H](C)CC)nn3)CC2)n1	0	0	?	0	11µM	0
Cc1ccc(C)c2[nH]c(=O)c(CCNC(=O)c3ccc(S(=O)(=O)N(C)C)cc3)cc12	0	0	0	0	0	2.82µM
NS(=O)(=O)c1cccc(NC(=O)CSc2nc3ccccc3c(=O)n2CCCN2CCOCC2)c1	0	0	0	0	0	32µM
O=C(Nc1ccc2oc(-c3ccccc3F)nc2c1)c1ccc2c(c1)OCCO2	0	0	8.4µM	0	0	0
O=[N+]([O-])c1cccc(S(=O)(=O)c2ccc(N3CCCCC3)c([N+](=O)[O-])c2)c1	0	0	0	0	0	0
Cc1nn(-c2ccc(F)cc2)c(C)c1CNC(=O)c1ccc(-n2cc(NC(=O)c3ccoc3)cn2)cc1	-	0	-	-	0	-
Cc1sc2ccccc2[n+]1CCCCBr	-	7.1µM	-	-	?	-
CSc1ccc(C(=O)N2CCc3c(cnc(C)c3CNC(=O)c3cncs3)C2)cc1	-	0	-	-	0	-
CCc1ccccc1N1C(=O)NC(=O)/C(=C\c2cc(C)n(C)c2C)C1=O	0	10µM	0	0	0	0
C=CC1=C(C)C2=CC3=NC(=C(CC(=O)[O-])C4=NC(=C(C)C4=C([O-])[O-])C=c4[n-]c(c(C)c4CC)=CC1=N2)C(CCC(=O)[O-])C3C.[Cu+2].[Na+].[Na+].[Na+] (stereo not drawn)	-	0	-	-	0	-
CC1CCN(S(=O)(=O)c2ccc(NC(=O)c3cccs3)cc2)CC1	?	-	0	0	?	28µM
O=C(c1ccc(C(F)(F)F)cc1)N(Cc1cc2ccc(F)cc2nc1N1CCOCC1)C1CC1	-	0	-	-	0	-
O=C1c2ccccc2C(Nc2ccc3c(c2)OCCO3)N1Cc1ccc2c(c1)OCO2 (stereo not drawn)	?	0	?	0	0	10µM
COc1ccc(OC)c(Nc2c3ccccc3nc3ccccc23)c1	0	?	20µM	0	?	0
Cc1ccc(C(=O)/C=C/C(=O)O)cc1	0	0	0	0	0	0
COc1ccc(S(=O)(=O)N2CCCC2CNC(=O)C(=O)NCc2ccccc2)cc1 (stereo not drawn)	?	?	0	0	0	32µM
Cc1nn2c(N3CCN(C)CC3)cc(C(C)(C)C)nc2c1-c1ccccc1	0	0	0	0	0	0
O=C(N/N=C/c1ccccn1)c1ccccc1	0	?	0	0	0	0
CCOC(=O)c1c(C)c(-c2ccccc2)n(CC(=O)NCCc2cccc(C)c2)c1C	0	0	-	-	0	-
N=C(N)c1ccc(N=Nc2c(O)ccc3c2[nH]c2ccccc23)cc1	-	0	25µM	-	?	-
Cc1nc2ccccc2nc1CN1CCOc2ccc(C3(O)CCN(c4ccccc4F)CC3)cc2C1	-	0	-	-	0	-
CC(C)C(NS(C)(=O)=O)c1nnc2n1CCN(Cc1cccc3ncccc13)CC2 (stereo not drawn)	-	0	-	-	0	-
CN1CC(C(=O)c2ccc(Cl)cc2)C(c2ccc(Cl)cc2Cl)C1 (stereo not drawn)	0	?	32µM	0	0	0
